# From PubChem BioAssay (NCATS)
# Inconclusive results are not listed. A call without a number means that no potency is given here. Values without a mark were called inactive. Active and inactive are the calls of the source. Calls come from the whole dose curve; as a rule, active = well fitted curve in the direction sought with a large enough effect; inconclusive = small, poorly fitted or top-dose-only effect, or another doubt; inactive = no such curve, though single readings can be large; an effect the other way counts as inactive or inconclusive.
# What was measured:
# SKOV3 = experiment: Primary qHTS to identify gynecologic anti-cancer compounds using libraries of approved drugs and bioactive compounds (AID 1345084); details: Gynecologic cancer cell panel viability, ATPlite luminescence, 48 h; series mostly up to 57.5 µM; note: nearly all actives have a fitted effect of over 55% in size
# How it was run: (§1)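 Five-point cytotoxicity, 48 h drug exposure at 37 C, 5% CO2, on cells seeded 16 h beforehand. ATP content read by ATPlite luminescence.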
# Tov112D = experiment: as above; details: Gynecologic cancer cell panel viability, ATPlite luminescence, 48 h; series mostly up to 57.5 µM
# How it was run: as §1
# [1] = Drug repurposing screens with cells derived from glioblastoma tumor samples (AID 1345199); details: GBM patient neurospheres viability, ATP luminescence, 48 h; note: nearly all actives have a fitted effect of over 40% in size
# How it was run: (§2)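 Primary testing used CD133+ neurospheres from four GBM patients, seven concentrations, 48 h exposure and ATP-based viability; confirmation added three slower-growing patient lines.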
# astro = experiment: as above; details: viability, ATP luminescence, 48 h; series mostly up to 45.9 µM
# How it was run: as §2
# [2] = qHTS assay to identify inhibitors of the type 1 interferon - major histocompatibility complex class I in skeletal muscle: Counter screen cell viability and HiBit confirmation (AID 1347412); details: iHSKM muscle cells + IFN-b, HiBiT or CellTiter-Glo, 24 h; for activity change, negative = inhibition: at 45.9 µM (top of the series); for all read-outs here: nearly all actives have a fitted effect of over 60% in size
# How it was run: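 HLA-B*08:01–HiBiT knock-in immortalized human myoblasts (C25cl48) stimulated with 4.0 ng/ml human IFN-beta and dosed with compound in a 12-point 1:3 titration (top final 46 uM). After 24 hrs at 37 C, HiBiT lytic luminescence or CellTiter Glo ATP read out.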
# Tov-21-G = experiment: Primary qHTS to identify gynecologic anti-cancer compounds using libraries of approved drugs and bioactive compounds (AID 1345084); details: Gynecologic cancer cell panel viability, ATPlite luminescence, 48 h; series mostly up to 57.5 µM; note: nearly all actives have a fitted effect of over 55% in size
# How it was run: as §1
# Potency is the fitted concentration of half-maximal effect.
smiles,measurement,setting,value
C[C@H](CN(C)C)Oc1nc(Nc2cc3cccc(Cl)c3cn2)cnc1C#N,Potency,SKOV3,12.6 µM (active)
same,Potency,Tov112D,inactive
C/C=C(\C)C(=O)O[C@H]1C=CC(=O)O[C@H]1/C=C/[C@@H](O)[C@H](C)O,Potency,SKOV3,inactive
same,Potency,Tov112D,inactive
C=C1C(=O)O[C@@H]2/C=C(\C)CC/C=C(/C=O)[C@H](OC)[C@@H](OC(=O)C(C)C)[C@@H]12,Potency,SKOV3,inactive
same,Potency,Tov112D,inactive
C=CC(=O)Nc1cccc(Nc2nc(Nc3ccc(OCCOC)cc3)ncc2F)c1,Potency,SKOV3,2.82 µM (active)
same,Potency,Tov112D,4.47 µM (active)
O=C(Nc1ccc2[nH]nc(-c3ccncc3)c2c1)[C@@H]1CCN(CC(=O)N2CCN(c3ccc(-c4ncccn4)cc3)CC2)C1,Potency,SKOV3,inactive
same,Potency,Tov112D,inactive
CO[C@H]1C[C@@H]2CC[C@@H](C)[C@@](O)(O2)C(=O)C(=O)N2CCCC[C@H]2C(=O)O[C@H]([C@@H](C)C[C@@H]2CC[C@@H](O)[C@H](OC)C2)CC(=O)[C@H](C)/C=C(\C)[C@@H](O)[C@@H](OC)C(=O)[C@H](C)C[C@H](C)/C=C/C=C/C=C/1C,Potency,SKOV3,inactive
same,Potency,Tov112D,inactive
C=C(C(=O)O[C@H]1C/C(C)=C/CC/C(CO)=C/[C@H]2OC(=O)C(=C)[C@H]12)C(O)CO (some centres not stated),Potency,SKOV3,inactive
same,Potency,Tov112D,inactive
C=C1C(=O)O[C@@H]2C[C@H](C)[C@@H]3CC(=O)[C@H](O)[C@@]3(C)C[C@H]12,Potency,SKOV3,inactive
same,Potency,Tov112D,inactive
CC(C)S(=O)(=O)c1ccc2nccc(Nc3ccc4scnc4c3)c2c1,Potency,SKOV3,12.6 µM (active)
same,Potency,Tov112D,inactive
C=C1C(=O)OC2C1CCC1(C)C(O)CC=C(C)C21 (configuration not stated),Potency,SKOV3,inactive
same,Potency,Tov112D,inactive
C[C@H]1CO[C@@H]2Cn3cc(C(=O)NCc4ccc(F)cc4F)c(=O)c(O)c3C(=O)N12,Potency,SKOV3,inactive
same,Potency,Tov112D,inactive
C=C1C(=O)OC2/C=C(\CO)CC/C=C(\C=O)C(OC)C(OC(=O)C(C)CC)C12 (configuration not stated),Potency,SKOV3,inactive
same,Potency,Tov112D,inactive
Cc1c[nH]c2ncnc(N3CCC(CN)(C(=O)Nc4cccc(OC(=O)N(C)C)c4)CC3)c12,Potency,SKOV3,22.4 µM (active)
same,Potency,Tov112D,inactive
CC(=O)O[C@@H]1[C@H](O[C@@H]2O[C@@H](CO)[C@H](O)[C@H]2O)[C@@H](O[C@@H]2O[C@@H](C)[C@H](O[C@@H]3OC[C@@H](O)[C@H](O)[C@H]3O)[C@@H](O)[C@H]2O)[C@H](OC(=O)[C@]23CCC(C)(C)C[C@H]2C2=CCC4[C@@]5(C)CC[C@H](O[C@@H]6O[C@H](C(=O)O)[C@@H](O)[C@H](O)[C@H]6O[C@@H]6O[C@H](CO)[C@H](O)[C@H](O)[C@H]6O)[C@@](C)(C=O)C5CC[C@@]4(C)[C@]2(C)C[C@H]3O)O[C@@H]1C (some centres not stated),"activity change, negative = cytotoxicity",SKOV3,8.44% [at 6.55 µM]
same,"activity change, negative = cytotoxicity",Tov112D,-3.22% [at 6.55 µM]
COc1cc2c(cc1-c1c(C)noc1C)ncc1[nH]c(=O)n(C(C)c3ccccn3)c12 (configuration not stated),Potency,SKOV3,12.6 µM (active)
same,Potency,Tov112D,inactive
C=C1C(=O)O[C@@H]2[C@H]1CC[C@H](C)[C@]1(CCC(=O)O1)C2(C)O (some centres not stated),Potency,SKOV3,inactive
same,Potency,Tov112D,inactive
COc1cc(N2CCC(O)CC2)ccc1Nc1nc(Nc2ccccc2S(=O)(=O)C(C)C)c2[nH]cnc2n1,Potency,SKOV3,inactive
same,Potency,Tov112D,inactive
CN[C@H]1CC[C@@H](c2ccc(Cl)c(Cl)c2)c2ccccc21,"activity, negative = cell killing","[1]; at 46.1 µM (top of the series), tumour line C",17.5%
same,Potency,[1]; tumour line A,2.24 µM (active)
same,Potency,[1]; tumour line B,17.8 µM (active)
same,Potency,[1]; tumour line D,6.31 µM (active)
same,Potency,astro,20 µM (active)
Oc1cccc(-c2c3nc(c(-c4cccc(O)c4)c4ccc([nH]4)c(-c4cccc(O)c4)c4nc(c(-c5cccc(O)c5)c5ccc2[nH]5)CC4)C=C3)c1,Potency,astro,25.1 µM (active)
CCNC(=O)C#Cc1ccc2c(C(=Nc3ccc(CN(C)C)cc3)c3ccccc3)c(O)[nH]c2c1,Potency,[2]; HiBiT,17.6 µM (active)
same,Potency,[2]; Viability,9.91 µM (active)
CCn1nc(C2CCN(C(=O)CCO)CC2)nc1-c1cnc(N)c(-c2nnc(C(C)(C)C)o2)n1,"activity change, negative = inhibition",[2]; HiBiT,-28.4%
Cc1sc2c(c1C)C(c1ccc(Cl)cc1)=N[C@@H](CC(=O)Nc1ccc(OCCOCCOCCOCCNc3cccc4c3C(=O)N(C3CCC(=O)NC3=O)C4=O)cc1)c1nnc(C)n1-2 (some centres not stated),"activity change, negative = inhibition",[2]; Viability,0.552%
Cc1[nH]c(/C=C2\C(=O)Nc3ccc(F)cc32)c(C)c1C(=O)NCCN1CCCC1,"activity change, negative = inhibition",[2]; Viability,-1.6%
CN(C)CCN(Cc1ccccc1)C(=O)c1cc(-c2ccc(F)cc2)n2nc(C(C)(C)C)cc2n1,Potency,Tov-21-G,inactive
same,Potency,Tov112D,inactive
O=C(Nc1cccnn1)N1CCN(c2nccc(-c3ccc(F)c(F)c3)n2)CC1,Potency,Tov-21-G,inactive
same,Potency,Tov112D,inactive
CC(=O)NC(C)c1cnc(-c2cnc(Oc3ccc(OC(C)C)cc3)s2)s1 (configuration not stated),Potency,Tov-21-G,inactive
same,Potency,Tov112D,inactive
O=C(Nc1ccc(CN2CCOCC2)cc1)c1ccc(-c2cccc(Cl)c2)o1,Potency,Tov-21-G,inactive
same,Potency,Tov112D,inactive
N#Cc1cc(C2=Nc3ccc(Br)cc3NC(=O)C2)ccn1,Potency,Tov-21-G,inactive
same,Potency,Tov112D,inactive
OC[C@H]1O[C@@H](OC/C=C/c2ccc(O)cc2)[C@H](O)[C@@H](O)[C@@H]1O,Potency,Tov-21-G,inactive
same,Potency,Tov112D,inactive
